Data as given in ChEMBL document CHEMBL3988442, “University of Dundee, Small-Polar-MMV Screening Library” (2021).
For some of these results: Potency and affinity values are given separately.

Tests used:
Set-up in all cases: scale not given: direction of the effect not stated beside the values
[1] = molecular target: Protein translocase subunit SecA (Escherichia coli (strain K12)) (UniProt P10408); test: Assay to Identify E. coli SecA ATPase Inhibitors; format: functional; conditions: 30 µM
[2] = molecular target: T1, Ubiquitin-activating enzyme e1, putative (Leishmania donovani (strain BPK282A1)) (UniProt E9BSI1); test: Leishmania donovani Ubiquitin Activating Enzyme (LdE1); format: functional; conditions: 30 µM
T1 sequence (whole entry): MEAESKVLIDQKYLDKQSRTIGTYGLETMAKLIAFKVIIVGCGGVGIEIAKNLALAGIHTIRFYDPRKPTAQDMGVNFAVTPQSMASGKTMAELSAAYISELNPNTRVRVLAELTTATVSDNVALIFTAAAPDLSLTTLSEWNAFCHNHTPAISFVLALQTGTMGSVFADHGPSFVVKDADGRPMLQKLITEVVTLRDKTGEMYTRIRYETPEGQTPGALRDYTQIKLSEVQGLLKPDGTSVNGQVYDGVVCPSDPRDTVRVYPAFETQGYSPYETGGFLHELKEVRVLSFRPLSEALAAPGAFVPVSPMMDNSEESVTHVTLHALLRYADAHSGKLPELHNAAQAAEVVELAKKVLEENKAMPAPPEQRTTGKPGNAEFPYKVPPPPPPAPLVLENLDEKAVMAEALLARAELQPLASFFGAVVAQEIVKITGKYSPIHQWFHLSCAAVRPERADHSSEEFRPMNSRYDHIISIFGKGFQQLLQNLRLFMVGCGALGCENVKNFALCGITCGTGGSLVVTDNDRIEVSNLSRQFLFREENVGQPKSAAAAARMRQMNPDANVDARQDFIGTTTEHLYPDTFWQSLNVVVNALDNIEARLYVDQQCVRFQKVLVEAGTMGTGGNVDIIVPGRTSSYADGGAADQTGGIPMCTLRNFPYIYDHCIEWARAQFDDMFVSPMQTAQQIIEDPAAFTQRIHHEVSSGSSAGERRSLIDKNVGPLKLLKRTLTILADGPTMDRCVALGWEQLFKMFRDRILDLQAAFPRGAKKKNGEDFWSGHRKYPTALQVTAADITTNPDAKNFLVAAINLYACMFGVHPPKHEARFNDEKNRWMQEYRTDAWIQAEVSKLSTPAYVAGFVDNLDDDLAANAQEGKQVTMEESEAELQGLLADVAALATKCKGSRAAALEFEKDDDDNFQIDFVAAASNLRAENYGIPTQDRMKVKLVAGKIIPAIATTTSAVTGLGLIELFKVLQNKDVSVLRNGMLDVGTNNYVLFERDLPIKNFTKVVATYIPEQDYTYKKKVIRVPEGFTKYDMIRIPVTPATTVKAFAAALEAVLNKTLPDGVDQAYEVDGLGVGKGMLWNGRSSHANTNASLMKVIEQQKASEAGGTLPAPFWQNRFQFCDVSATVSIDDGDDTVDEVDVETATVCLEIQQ

[3] = molecular target: AMP-activated protein kinase, AMPK (Homo sapiens) (UniProt P54646+O43741+P54619+Q9UGJ0+Q9Y478+Q13131+Q9UGI9); test: AMP-dependent Kinase enzyme assay. An in vitro enzyme assay that detects ADP turnover that is directly proportional to AMPK activity. This uses naive AMPK that is activated during the assay with MK-8722; format: functional; conditions: 30 µM
[4] = molecular target: Sialic acid-binding Ig-like lectin 9 (Homo sapiens) (UniProt Q9Y336); test: Hs-Siglec9 ALPHAscreen SOP 20170721; conditions: 10 µM
Chain of Sialic acid-binding Ig-like lectin 9 (Homo sapiens) (Q9Y336 whole entry): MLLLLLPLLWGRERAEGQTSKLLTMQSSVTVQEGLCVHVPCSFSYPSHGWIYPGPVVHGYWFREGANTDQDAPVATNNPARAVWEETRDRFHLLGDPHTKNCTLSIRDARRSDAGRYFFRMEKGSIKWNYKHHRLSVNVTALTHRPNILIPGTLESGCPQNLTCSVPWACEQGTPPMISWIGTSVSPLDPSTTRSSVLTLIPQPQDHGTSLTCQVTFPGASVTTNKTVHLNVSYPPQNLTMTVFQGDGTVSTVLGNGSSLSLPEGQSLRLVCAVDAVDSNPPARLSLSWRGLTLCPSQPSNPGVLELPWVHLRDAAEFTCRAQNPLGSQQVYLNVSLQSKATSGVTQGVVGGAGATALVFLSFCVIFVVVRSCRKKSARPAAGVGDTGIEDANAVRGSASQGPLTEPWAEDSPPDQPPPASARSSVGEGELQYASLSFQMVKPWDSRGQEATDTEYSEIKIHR

Trypanosoma cruzi = test: Trypanosoma cruzi phosphomannomutase and mannose-1-phosphate guanylyltransferase assay; format: functional; conditions: 10 µM
[5] = molecular target: T2, Arginase-2, mitochondrial (Homo sapiens) (UniProt P78540); test: in vitro enzyme assay to detect the production of urea directly proportional to the activity of Arginase II; format: functional; conditions: 33.3 µM; note: in the data most compounds retested in dose-response had high values
T2 sequence (whole entry): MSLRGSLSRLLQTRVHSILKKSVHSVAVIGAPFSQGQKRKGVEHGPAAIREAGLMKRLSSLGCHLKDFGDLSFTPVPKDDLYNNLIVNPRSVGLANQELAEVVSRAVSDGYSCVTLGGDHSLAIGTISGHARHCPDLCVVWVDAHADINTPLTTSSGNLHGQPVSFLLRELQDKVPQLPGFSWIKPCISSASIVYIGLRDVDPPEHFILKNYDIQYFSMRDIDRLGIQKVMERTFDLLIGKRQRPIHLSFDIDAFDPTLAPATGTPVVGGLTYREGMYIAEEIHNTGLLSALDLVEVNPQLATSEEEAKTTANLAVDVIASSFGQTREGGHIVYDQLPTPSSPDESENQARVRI

[6] = molecular target: T3, Proteasome subunit beta (Trypanosoma cruzi) (UniProt O96673); test: Trypanosoma cruzi proteasome chymotrypsin-like activity (TcProtChymo) assay.; note: in the data most compounds retested in dose-response had high values; format: functional; conditions: 9.37 µM
T3 sequence (whole entry): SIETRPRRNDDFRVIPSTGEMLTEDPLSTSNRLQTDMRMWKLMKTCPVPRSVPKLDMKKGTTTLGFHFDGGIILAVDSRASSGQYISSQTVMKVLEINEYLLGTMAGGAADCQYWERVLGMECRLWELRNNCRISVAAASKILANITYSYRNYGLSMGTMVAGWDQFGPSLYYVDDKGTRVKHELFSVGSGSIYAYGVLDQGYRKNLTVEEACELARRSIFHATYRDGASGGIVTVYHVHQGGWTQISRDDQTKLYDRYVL

Homo sapiens = species on record: Homo sapiens; test: To identify inhibition of the IFN signalling (Jak-Stat) pathway via expression of an eGFP reporter gene under the control of an IFN-stimulated response element (ISRE) containing MxA promoter.; format: functional; conditions: 30 µM
[7] = molecular target: T4, Tyrosyl-tRNA synthetase, putative (Trypanosoma cruzi (strain CL Brener)) (UniProt Q4DSP6); test: Trypanosoma cruzi tyrosyl tRNA synthetase (TcYRS) _High Tyrosine SOP; format: functional; conditions: 30 µM; note: in the data most compounds retested in dose-response had high values
T4 sequence (whole entry): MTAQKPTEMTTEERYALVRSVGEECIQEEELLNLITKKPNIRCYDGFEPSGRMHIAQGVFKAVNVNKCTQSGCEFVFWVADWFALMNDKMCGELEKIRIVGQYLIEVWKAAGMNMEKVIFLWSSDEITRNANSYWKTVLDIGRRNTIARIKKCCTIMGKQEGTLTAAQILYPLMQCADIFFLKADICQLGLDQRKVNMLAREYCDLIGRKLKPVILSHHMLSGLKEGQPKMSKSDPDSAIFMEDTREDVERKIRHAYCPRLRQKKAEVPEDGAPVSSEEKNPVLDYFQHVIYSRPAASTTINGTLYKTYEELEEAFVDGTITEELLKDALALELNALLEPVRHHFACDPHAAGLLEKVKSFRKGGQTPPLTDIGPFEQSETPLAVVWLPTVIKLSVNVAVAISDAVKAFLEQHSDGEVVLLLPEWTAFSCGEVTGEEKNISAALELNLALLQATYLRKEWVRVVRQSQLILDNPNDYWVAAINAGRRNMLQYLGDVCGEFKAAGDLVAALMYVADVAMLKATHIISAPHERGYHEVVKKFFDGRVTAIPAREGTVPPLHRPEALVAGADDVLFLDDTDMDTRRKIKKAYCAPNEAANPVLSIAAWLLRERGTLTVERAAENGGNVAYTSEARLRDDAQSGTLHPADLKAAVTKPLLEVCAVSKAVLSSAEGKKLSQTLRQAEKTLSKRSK

[8] = molecular target: T4, Tyrosyl-tRNA synthetase, putative (Trypanosoma cruzi (strain CL Brener)); test: Trypanosoma cruzi tyrosyl tRNA synthetase (TcYRS) SOP; format: functional; conditions: 30 µM
[9] = molecular target: Chromo domain-containing protein 1 (Saccharomyces cerevisiae (strain ATCC 204508 / S288c) (Baker's yeast)) (UniProt P32657); test: ScCHD-1 Enzyme Inhibition Assay; format: functional; conditions: 30 µM; note: in the data most compounds retested in dose-response had high values
Chain of Chromo domain-containing protein 1 (Saccharomyces cerevisiae (strain ATCC 204508 / S288c) (Baker's yeast)) (P32657 whole entry, the tested form may be a part): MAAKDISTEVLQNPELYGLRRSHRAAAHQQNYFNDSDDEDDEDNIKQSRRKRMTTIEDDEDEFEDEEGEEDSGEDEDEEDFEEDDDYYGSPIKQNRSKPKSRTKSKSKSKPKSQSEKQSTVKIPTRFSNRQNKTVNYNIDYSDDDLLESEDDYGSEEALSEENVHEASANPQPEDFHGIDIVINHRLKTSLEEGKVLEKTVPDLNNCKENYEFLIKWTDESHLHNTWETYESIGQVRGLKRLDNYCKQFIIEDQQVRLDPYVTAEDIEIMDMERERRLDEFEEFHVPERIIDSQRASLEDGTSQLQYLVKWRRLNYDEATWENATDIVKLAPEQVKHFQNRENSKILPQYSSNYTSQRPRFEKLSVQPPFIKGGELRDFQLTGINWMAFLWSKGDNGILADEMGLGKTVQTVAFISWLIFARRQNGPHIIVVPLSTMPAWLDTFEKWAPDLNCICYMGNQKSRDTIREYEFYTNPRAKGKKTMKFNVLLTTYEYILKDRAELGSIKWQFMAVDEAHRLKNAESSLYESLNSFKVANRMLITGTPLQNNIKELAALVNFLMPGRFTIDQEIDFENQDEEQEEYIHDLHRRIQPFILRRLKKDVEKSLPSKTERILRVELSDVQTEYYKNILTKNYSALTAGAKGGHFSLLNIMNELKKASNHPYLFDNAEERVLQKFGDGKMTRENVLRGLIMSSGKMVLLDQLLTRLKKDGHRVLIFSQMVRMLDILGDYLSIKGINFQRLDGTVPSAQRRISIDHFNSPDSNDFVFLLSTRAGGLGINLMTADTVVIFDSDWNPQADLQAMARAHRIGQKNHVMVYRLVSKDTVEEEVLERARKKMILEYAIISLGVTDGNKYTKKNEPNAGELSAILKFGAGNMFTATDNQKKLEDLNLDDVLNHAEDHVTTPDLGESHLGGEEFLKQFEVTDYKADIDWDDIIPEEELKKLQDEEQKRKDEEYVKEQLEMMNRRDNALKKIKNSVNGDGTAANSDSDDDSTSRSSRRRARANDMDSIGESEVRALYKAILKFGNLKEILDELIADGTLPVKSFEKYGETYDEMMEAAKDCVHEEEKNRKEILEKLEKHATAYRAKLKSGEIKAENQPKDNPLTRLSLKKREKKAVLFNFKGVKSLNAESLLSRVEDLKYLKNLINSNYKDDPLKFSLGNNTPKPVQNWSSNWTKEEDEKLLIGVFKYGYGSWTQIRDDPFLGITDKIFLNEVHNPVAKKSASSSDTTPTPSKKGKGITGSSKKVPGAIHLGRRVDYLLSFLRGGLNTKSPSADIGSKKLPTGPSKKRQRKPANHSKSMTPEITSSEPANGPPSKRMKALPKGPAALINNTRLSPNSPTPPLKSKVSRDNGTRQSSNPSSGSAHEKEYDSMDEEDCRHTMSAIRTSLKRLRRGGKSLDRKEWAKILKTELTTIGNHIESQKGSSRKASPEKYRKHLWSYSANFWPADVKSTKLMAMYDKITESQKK

Chain of Protein translocase subunit SecA (Escherichia coli (strain K12)) (P10408 whole entry): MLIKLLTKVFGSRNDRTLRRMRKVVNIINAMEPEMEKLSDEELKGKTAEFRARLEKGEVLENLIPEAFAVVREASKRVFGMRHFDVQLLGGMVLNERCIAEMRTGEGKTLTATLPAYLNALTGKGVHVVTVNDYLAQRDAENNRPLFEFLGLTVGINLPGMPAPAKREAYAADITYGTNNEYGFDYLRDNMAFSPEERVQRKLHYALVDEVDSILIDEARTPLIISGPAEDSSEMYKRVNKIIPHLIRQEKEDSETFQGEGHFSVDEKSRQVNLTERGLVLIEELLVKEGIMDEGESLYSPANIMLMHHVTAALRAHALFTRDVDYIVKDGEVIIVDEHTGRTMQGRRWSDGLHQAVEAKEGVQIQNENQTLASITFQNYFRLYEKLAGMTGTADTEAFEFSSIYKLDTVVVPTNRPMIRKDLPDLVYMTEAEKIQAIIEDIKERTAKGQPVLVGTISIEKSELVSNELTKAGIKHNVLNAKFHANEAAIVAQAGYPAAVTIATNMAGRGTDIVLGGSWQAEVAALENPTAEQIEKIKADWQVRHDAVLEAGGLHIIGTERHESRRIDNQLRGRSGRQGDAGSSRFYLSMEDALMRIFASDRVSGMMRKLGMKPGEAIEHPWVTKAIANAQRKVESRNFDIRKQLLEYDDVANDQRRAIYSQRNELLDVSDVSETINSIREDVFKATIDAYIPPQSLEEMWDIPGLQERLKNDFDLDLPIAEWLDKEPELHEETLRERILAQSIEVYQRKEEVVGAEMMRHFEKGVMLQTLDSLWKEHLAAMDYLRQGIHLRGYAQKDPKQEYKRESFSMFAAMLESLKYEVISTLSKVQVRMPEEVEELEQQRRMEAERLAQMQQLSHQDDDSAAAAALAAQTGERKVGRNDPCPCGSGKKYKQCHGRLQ

SMILES | Percent Effect [1] | Percent Effect [2] | Percent Effect [3] | Percent Effect [4] | Percent Effect (Trypanosoma cruzi) | Percent Effect [5] | Percent Effect [6] | Percent Effect (Homo sapiens) | Percent Effect [7] | Percent Effect [8] | Percent Effect [9]
CN1CCN(C(=O)NC2CC2)Cc2cccnc21 | -0.328% | 10.7% | -1.13% | 3.38% | -1.35% | -23.5% | 12% | -4.24% | 6.25% | 25% | -7.54%
O=C(CN1CCOC(Cn2cccn2)C1)NCc1cccs1 (stereo unspecified) | 0.0678% | -2.7% | -5.7% | 11.3% | 1.58% | -0.924% | 1.98% | -5.12% | 0.99% | 3.66% | -4.1%
O=C([C@H]1COC[C@H]2CN(C3CCCC3)C[C@H]21)N1CCCCO1 | -1.86% | 0% | 2.27% | 5.11% | -0.579% | -51.4% | 2.39% | -22.5% | 0% | -5% | -3.46%
O=C1CC(c2ccccc2)c2snc(C(=O)O)c2N1 (stereo unspecified) | -3.07% | 6.67% | -2.59% | -2.64% | 2.95% | 20.9% | 29.4% | 1.29% | 3.17% | 7.69% | -12%
Cc1nc(CN(C)C2CCCN(c3cccnn3)C2)no1 (stereo unspecified) | -0.0171% | 20.8% | -7.88% | 0.261% | -3.18% | 5.34% | 9.29% | 37.1% | 4.85% | 0% | -5.56%
CC(C)NC(=O)[C@@H]1C[C@H](N)CN1C(=O)c1cc2ccccc2[nH]c1=O | -3.02% | 20.8% | -9.81% | 9.13% | 4.76% | 4.86% | 12.3% | -0.74% | 8.42% | 15.4% | -6.54%
CN(Cc1cn2c(n1)CN(CC1CC1)CC2)Cc1ccco1 | -3.08% | 8% | 16.6% | 0.972% | -3.35% | 0.233% | 1.5% | 8.85% | 7.45% | 8.97% | -4.14%
CC[C@H](C)[C@H](NC(=O)c1ccccc1-n1cnnn1)C(=O)OC | -2.24% | -4% | 6.42% | -4.83% | -14.2% | -9.33% | 1.85% | -2.35% | -1.06% | -12.8% | 1.23%
Cc1nc(Cn2nc(C3CCNCC3)n(Cc3ccccc3)c2=O)no1 | -0.936% | 5.41% | 0.118% | 2.54% | -4.25% | -4.29% | 12.1% | 26.5% | 3.7% | 4.88% | -4.29%
CCc1ccc(NC(=O)N2C[C@H]3C[C@H](C(=O)NC)[C@@H](C2)O3)cc1 | 0.946% | 2.6% | 6.04% | -3.01% | -0.0986% | 0.645% | 5.4% | 11.2% | 1.06% | 6.41% | 93.4%
CC1(C(=O)N2CCOCC2)CN(Cc2ccccn2)CCO1 (stereo unspecified) | -7.59% | 1.35% | -5.87% | -5.46% | -4.35% | -5.8% | 9.52% | 24.2% | 1.07% | -3.9% | 6.62%
